According to PubChem BioAssay (NCATS):
Several values for one entry are separate records, joined by “and”; a condition that tells them apart may be missing. Equal values may be shown once. Inconclusive results are not listed. A call without a number means that no potency is given here. A structure can be active in one record and inactive in another. Activity calls are given as the source filed them. The call rests on the fitted dose curve; in most records, active means well fitted inhibition curve with a large enough effect; inconclusive means small, poorly fitted or top-dose-only effect; inactive means flat fitted curve, though single readings scatter.

The compounds below were run against Glutathione peroxidase 1 (Homo sapiens) (UniProt P07203) (assay: Primary qHTS Assay for Inhibitors of Recombinant Selenoprotein Glutathione Peroxidase 1 (GPX1) (AID 1845191)). Details: recombinant GPX1, GR-coupled NADPH fluorescence, 15 min; series mostly up to 48.8 µM; activity, negative = inhibition: at the top concentration.
Procedure, shortened: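 NADPH consumption tracked by fluorescence at 340/450 nm between t=0 and t=15 min, room temperature. Final mix: 10 nM GPX1, 100 nM glutathione reductase, 1 mM GSH, 0.5 mM NADPH, 0.5 mM cumene hydroperoxide, 0.01% BSA; 30 min compound–enzyme preincubation.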
Further: nearly all actives have a fitted effect of over 65% in size.
Potency means the concentration at half of the fitted maximal effect.

Chain of Glutathione peroxidase 1 (Homo sapiens) (P07203 whole entry, looked up): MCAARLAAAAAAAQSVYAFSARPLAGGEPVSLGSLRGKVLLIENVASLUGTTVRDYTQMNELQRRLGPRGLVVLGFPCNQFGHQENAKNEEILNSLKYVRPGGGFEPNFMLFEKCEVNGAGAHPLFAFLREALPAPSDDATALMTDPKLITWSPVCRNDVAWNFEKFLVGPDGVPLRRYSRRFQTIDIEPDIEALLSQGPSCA

Compound	outcome	Potency	activity, negative = inhibition
OC[C@@H](O)[C@H](O)[C@H](O)[C@@H](O)CO	inactive	–	–
CNC1CCC(N(Cc2cccc(-c3ccncc3)c2)C(=O)c2sc3c(F)ccc(F)c3c2Cl)CC1 (stereo not given)	–	inactive	–
CC(=O)Oc1cc2c(s1)CCN(C(C(=O)C1CC1)c1ccccc1F)C2 (stereo not given)	–	16.1 µM (active) and inactive and 20.2 µM (active)	–
CN(C[C@@H]1COCCO1)S(=O)(=O)Nc1ccc2ccc3ncc(-c4cnn(C)c4)cc3c(=O)c2c1	–	inactive	–
CC(C)C(=O)Nc1ncc(-c2cc(C(F)F)nn2-c2c(Cl)cccc2Cl)s1	inactive	–	–
CC(C)C(=O)Oc1ccc(CO)cc1[C@H](CCN(C(C)C)C(C)C)c1ccccc1	–	inactive	–
COc1ccc2c(Oc3ccc(NC(=O)c4c(C)n(CC(C)(C)O)n(-c5ccccc5)c4=O)nc3)ccnc2c1	–	inactive	–
O=c1c(O)c(-c2ccc(O)cc2)oc2cc(O)cc(O)c12	inactive	–	–
COc1cc2ncnc(-n3nc(-c4ccccn4)nc3N)c2cc1OC	–	inactive	–
O=c1cc(CN2CCOCC2)occ1OCCCCCSc1ccnc2cc(C(F)(F)F)ccc12	–	inactive	–
COCCOC(=O)C1=C(C)NC2=C(C(=O)CC(c3ccccc3OC)C2)C1c1cccc(O)c1 (stereo not given)	inactive	–	–
Nc1ncnc2ccccc12	inactive	–	–
C=C1C(=O)[C@@]23C(CC[C@@H]1[C@H]2O)[C@@]12CO[C@]3(O)[C@@H](O)[C@@H]1C(C)(C)CC[C@@H]2O (stereo not given in full)	–	–	-6.46% (inactive)
COc1ncc(-c2ccc3nccc(-c4ccnnc4)c3c2)cc1NS(=O)(=O)c1ccc(F)cc1F	–	inactive	–
CC(C)n1cnc2c(NCCCCCCNC(=O)OC(C)(C)C)nc(NCCO)nc21	inactive	–	–
CC(C)(C)COc1ccc(-n2cc(C(=O)O)cn2)cc1C#N	inactive	–	–
O=c1cc(-c2cccc3c2Sc2ccccc2S3)oc(N2CCOCC2)c1	–	–	-0.0869% (inactive)
Cc1ccc(Nc2cc(-c3cccc(N4C(=O)c5ccccc5C4=O)c3)ncn2)cc1NS(C)(=O)=O	inactive	–	–
Oc1ccc(C2=Cc3ccc(O)cc3OC2)cc1	inactive	–	–
CS(=O)c1ccc(-c2nc(-c3ccc(F)cc3)c(-c3ccncc3)[nH]2)cc1 (stereo not given)	–	–	1.04% (inactive)
CC(C)(C)c1cc(C(=O)O)c(NC(=O)Nc2ccc3[nH]ncc3c2)s1	–	inactive	–
C[C@H](NC(=O)c1sccc1OCc1ccc(Cl)cc1)c1ccccc1	inactive	–	–

What follows are compounds tested against Phospholipid hydroperoxide glutathione peroxidase GPX4 (Homo sapiens) (UniProt P36969) (assay: Primary qHTS Assay for Inhibitors of Recombinant Selenoprotein Glutathione Peroxidase 4 (GPX4) (AID 1845192)). Details: recombinant GPX4, GR-coupled NADPH fluorescence, 15 min; series mostly up to 50 µM; activity change, negative = inhibition: at the top concentration.
Procedure, shortened: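 NADPH consumption followed by fluorescence at 340/450 nm, t=0 and after 15 min at room temperature. Reaction started with cumene hydroperoxide (0.5 mM final) after 30 min compound–GPX4 preincubation; final 200 nM GPX4, 100 nM GR, 1 mM GSH, 0.5 mM NADPH.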

Chain of Phospholipid hydroperoxide glutathione peroxidase GPX4 (Homo sapiens) (P36969 whole entry, looked up): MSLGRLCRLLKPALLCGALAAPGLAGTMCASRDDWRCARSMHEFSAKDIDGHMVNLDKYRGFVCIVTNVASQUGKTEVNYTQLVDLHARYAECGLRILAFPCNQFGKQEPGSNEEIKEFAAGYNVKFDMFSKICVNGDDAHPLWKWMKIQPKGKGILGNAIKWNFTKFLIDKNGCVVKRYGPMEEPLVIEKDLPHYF

Compound	activity change, negative = inhibition	Potency	outcome
C[C@]12CC[C@@H]3c4ccc(O)cc4C[C@@H](CCCCCCCCCS(=O)CCCC(F)(F)C(F)(F)F)[C@H]3[C@H]1CC[C@H]2O (stereo not given in full)	-3.61% (inactive)	–	–
Cc1nc(N)sc1-c1ccnc(Nc2ccc(N3CCOCC3)cc2)n1	–	inactive	–
COc1ccc2cccc(CCNC(C)=O)c2c1	–	inactive	–
CN1C[C@H]2c3ccccc3Oc3ccc(Cl)cc3[C@@H]2C1	-11.9% (inactive)	–	–
CC(C(=O)O)c1ccc(-c2ccccc2)c(F)c1 (stereo not given)	–	inactive	–
CC(C)(C)C(=O)Oc1ccc2c(c1)nc(NC(=O)c1cccc([N+](=O)[O-])c1)n2CCCO	3.25% (inactive)	–	–
O=c1[nH]cnc2c1ncn2[C@H]1CC[C@@H](CO)O1	–	inactive	–
N#CC1(c2ccc(NC(=O)c3cccnc3NCc3ccncc3)cc2)CCCC1	-8.96% (inactive)	–	–
COc1cc2c(cc1OC)CN(CCc1ccc(NC(=O)c3cc(OC)c(OC)cc3NC(=O)c3cnc4ccccc4c3)cc1)CC2	–	inactive	–
CC(C)C(C)C=CC(C)C1CCC2C3=CC=C4CC(O)CCC4(C)C3CCC21C (stereo not given)	-10.4% (inactive)	–	–
CC(C)(C)Cn1c(N)nc2ccc(-c3[nH]c(C(C)(C)C)nc3-c3ccc(F)cc3)nc21	–	inactive and 9.04 µM (active)	–
CC(=O)Nc1ccc([C@H](C)C(=O)Nc2ncc(C(C)C)s2)cc1	10.3% (inactive)	–	–
COc1ccc(-c2coc3cc(O)cc(O)c3c2=O)cc1	-44.4% (inactive)	–	–
COc1ccc(Cc2ccc(NC(N)=O)cc2)cc1-c1cccc(Cl)c1	-7.3% (inactive)	–	–
COc1cc(N2CCC(N3CCN(C)CC3)CC2)ccc1Nc1ncnc(Nc2ccccc2S(=O)(=O)C(C)C)n1	–	inactive	–
O=c1cc(N2CCOCC2)oc2c(-c3cccc4c3sc3ccccc34)cccc12	-21.3% (inactive)	–	–
OC[C@@H](O)[C@H](O)[C@H](O)[C@@H](O)CO	–	–	inactive
CNC1CCC(N(Cc2cccc(-c3ccncc3)c2)C(=O)c2sc3c(F)ccc(F)c3c2Cl)CC1 (stereo not given)	–	inactive	–
CC(=O)Oc1cc2c(s1)CCN(C(C(=O)C1CC1)c1ccccc1F)C2 (stereo not given)	–	inactive	–

Compound	activity change, negative = inhibition	Potency	outcome
CN(C[C@@H]1COCCO1)S(=O)(=O)Nc1ccc2ccc3ncc(-c4cnn(C)c4)cc3c(=O)c2c1	0.135% (inactive)	–	–
CC(C)C(=O)Nc1ncc(-c2cc(C(F)F)nn2-c2c(Cl)cccc2Cl)s1	-40.6% (inactive)	–	–
CC(C)C(=O)Oc1ccc(CO)cc1[C@H](CCN(C(C)C)C(C)C)c1ccccc1	–	–	inactive
COc1ccc2c(Oc3ccc(NC(=O)c4c(C)n(CC(C)(C)O)n(-c5ccccc5)c4=O)nc3)ccnc2c1	–	inactive	–
O=c1c(O)c(-c2ccc(O)cc2)oc2cc(O)cc(O)c12	-33.6% (inactive)	–	–
COc1cc2ncnc(-n3nc(-c4ccccn4)nc3N)c2cc1OC	–	inactive	–
O=c1cc(CN2CCOCC2)occ1OCCCCCSc1ccnc2cc(C(F)(F)F)ccc12	-2.54% (inactive)	–	–
COCCOC(=O)C1=C(C)NC2=C(C(=O)CC(c3ccccc3OC)C2)C1c1cccc(O)c1 (stereo not given)	–	inactive	–
Nc1ncnc2ccccc12	-8.17% (inactive)	–	–
C=C1C(=O)[C@@]23C(CC[C@@H]1[C@H]2O)[C@@]12CO[C@]3(O)[C@@H](O)[C@@H]1C(C)(C)CC[C@@H]2O (stereo not given in full)	-9.19% (inactive)	–	–
COc1ncc(-c2ccc3nccc(-c4ccnnc4)c3c2)cc1NS(=O)(=O)c1ccc(F)cc1F	-9.42% (inactive)	–	–
CC(C)n1cnc2c(NCCCCCCNC(=O)OC(C)(C)C)nc(NCCO)nc21	-14.5% (inactive)	–	–
CC(C)(C)COc1ccc(-n2cc(C(=O)O)cn2)cc1C#N	-16.5% (inactive)	–	–
O=c1cc(-c2cccc3c2Sc2ccccc2S3)oc(N2CCOCC2)c1	-13.2% (inactive)	–	–
Cc1ccc(Nc2cc(-c3cccc(N4C(=O)c5ccccc5C4=O)c3)ncn2)cc1NS(C)(=O)=O	-8.62% (inactive)	–	–
Oc1ccc(C2=Cc3ccc(O)cc3OC2)cc1	-20.1% (inactive)	–	–
CS(=O)c1ccc(-c2nc(-c3ccc(F)cc3)c(-c3ccncc3)[nH]2)cc1 (stereo not given)	–	25.5 µM (active)	–
CC(C)(C)c1cc(C(=O)O)c(NC(=O)Nc2ccc3[nH]ncc3c2)s1	–	inactive	–
C[C@H](NC(=O)c1sccc1OCc1ccc(Cl)cc1)c1ccccc1	–	–	inactive
